The source of these data is ChEMBL document CHEMBL4513216, “Probing the Open Global Health Chemical Diversity Library for Multistage-Active Starting Points for Next-Generation Antimalarials” (ACS Infect Dis, 2020).

Hit rate of the full screen: of about 65,000 compounds, about 2,100 (3.2%) showed an effect of 50% or more. The median lay at about -52%. The sample as a whole holds a higher share of strong results than the screen did.

The test system of the test is Plasmodium falciparum. Briefly: Screen against P. falciparum Asexual Blood Stage (ABS), at 5uM. It is filed as functional, Dd2. Conditions: tested at 5 uM.
`Cc1cn2nc(Sc3nnc(C(C)C)n3C)sc2n1`: the INHIBITION is listed as -104%. As to `Cc1ccc(N2CCCC(NCc3ccccn3)C2)nn1` (stereo not drawn), the INHIBITION is on record as -71.8%. `O=C1CN(c2ccc(CNC(=O)Nc3nnc(C4CC4)s3)cc2)CCN1`: the INHIBITION was -5.48%.

Regarding `CN1N=C(C(=O)N(Cc2ccco2)C2CC2)CCC1=O`, the INHIBITION was determined as -127%.

As to `Cc1ccc(C)n1-c1c(C(=O)NCC(C)N(C)C)cnn1C` (stereo not drawn), the INHIBITION came to -93.5%. As to `Cc1cccc2c(CCNC(=O)NCC[S+](C)[O-])c[nH]c12` (stereo not drawn), the INHIBITION was -103%.

Turning to `Cc1cccc(CN2CCCC3(CCN(CC4CCCO4)CC3)C2)n1` (stereo not drawn), the INHIBITION is 45.2%. To `CSCC(=O)N(C)Cc1noc(-c2ccccc2)n1` belongs -229%; to `COc1cccc([C@H]2CN(CCCS(=O)(=O)N(C)C)C[C@@H]2N)c1`, -56.8%. Under `CCN1C(=O)CC(c2ccccc2)C12CCN(CC1CCOCC1)CC2` (stereo not drawn) stands 50.3%; under `CCC[C@@H]1CN(C(=O)c2conc2-c2ccccc2)C[C@H]1N(C)C`, 52.8%. As to `N[C@H]1CCCN(S(=O)(=O)c2ccc(C(=O)NCC(F)F)cc2)C1`, the INHIBITION is -117%. Turning to `c1cnnc(N2CCCC2CNCCc2cccs2)c1` (stereo not drawn), the INHIBITION is 40%.

Regarding `CC(C)N(CC1CCCN(Cc2ccon2)C1)C(=O)OC(C)(C)C` (stereo not drawn), the INHIBITION is reported as -5.65%. To `COc1cccc(CN2CCCC2c2cccc(F)c2)c1OC` (stereo not drawn) belongs 55.4%; to `Cc1nc(N2CCCC2)nc2c1CN(C(=O)N1CCOCC1)CC2`, -70.2%.

For the compound `N[C@H]1CN(C(=O)c2cnc3cc(Cl)ccc3c2O)C[C@@H]1C1CC1`, the INHIBITION came out at -22.9%. For `O=C1NCC2(CCCN(Cc3ccccc3OCCO)C2)O1` (stereo not drawn), the INHIBITION is reported as -55.2%. Turning to `CC(=O)NCCC(=O)NCC1(c2c(F)cccc2F)CCCC1`, the INHIBITION was -77.3%. With `CN(C)S(=O)(=O)N1CCC(Oc2cccnn2)CC1`, the INHIBITION is -57.2%.

Turning to `O=C(NCC1CC1)C1CCC2(CCN(C(=O)c3cnccn3)CC2)O1` (stereo not drawn), the INHIBITION is recorded as -40.1%. With `CCOCC1CN(C2CCCC2)Cc2cnn(CC3CCOCC3)c21` (stereo not drawn), the INHIBITION is -1.53%. Regarding `Cc1ccc(C(=O)N2CC3(CCNCC3)c3cc(Cl)ccc32)cn1`, the INHIBITION is recorded as 37.8%.

As for `CC(C)(C(=O)NCC1CCN(Cc2ncc[nH]2)C1)c1ccccc1` (stereo not drawn), the INHIBITION was -15.4%. In the case of `Cc1ccc(-c2noc(CN3CCC(N4CCNC4=O)CC3)n2)cc1`, the INHIBITION is recorded as -63.1%. Take `CCC(C)NC(=O)NCCC(=O)N1CCN(c2ccccn2)CC1` (stereo not drawn): the INHIBITION is -15.2%. As for `Cc1ncccc1Oc1nccnc1C1CCCN(C(C)C)C1` (stereo not drawn), the INHIBITION is on record as -26.3%. Take `O=C(c1cc(-c2ccn(CC3CC3)n2)n2ccccc12)N1CCOCC1`: the INHIBITION amounted to 69.5%. Consider `COc1cccc(CCC(=O)N2CCCC(c3nncn3C)C2)c1` (stereo not drawn), for which the INHIBITION was -9.28%. For `O=S(=O)(c1ccccc1)N1CCC2(CCCN2Cc2cccnc2)C1` (stereo not drawn), the INHIBITION is on record as -12%. `CC(=O)N1CCC(Oc2ccc(Cl)cc2C(=O)N2CCCO2)CC1`: the INHIBITION is given as -31%. To `Cc1ccc(CN2CCC3(CCC3NS(=O)(=O)c3ccccc3)CC2)o1` (stereo not drawn) belongs 62.4%; to `CN(C)C(=O)CN1C(=O)CCC12CCN(Cc1cccs1)CC2`, -98%. Under `CN1CCN(C[C@@H]2CN(C(=O)c3ccccc3C#N)C[C@@H]2CO)CC1` stands -106%; under `Cc1cc(-c2cnc(N3CCC(C(N)=O)CC3)nc2C(C)C)on1`, -7.12%; under `Cc1ccsc1-c1cccc(-c2ccn(CC3CCNC3)n2)c1` (stereo not drawn), 61.7%. As to `CCc1nnc(NC(=O)c2ccc(C3CCCN3CC(C)C)s2)s1` (stereo not drawn), the INHIBITION was -54.1%.

With `O=C(NCCC1=CCCCC1)NC1CCCc2c1cnn2CCO` (stereo not drawn), the INHIBITION is recorded as -134%.

Consider `Cc1ccc(C(C(=O)NC(C)(C)CN2CCCC2)N(C)C)cc1` (stereo not drawn), for which the INHIBITION was determined as 52%. In the case of `CCOc1ccc(C2CCCN2C(=O)NCCn2ccnc2)cc1` (stereo not drawn), the INHIBITION is given as 36.1%.

Turning to `Cc1ccc2c(n1)N(CCN(C)C)CCN(Cc1c(C)noc1C)C2`, the INHIBITION came out at 63.1%. For `Nc1nccnc1CC1CCCN(Cc2cccc3[nH]ccc23)C1` (stereo not drawn), the INHIBITION was 19.4%. Consider `O=C1CC(CNc2cncc(Br)c2)c2ccccc2N1` (stereo not drawn), for which the INHIBITION is 12.2%. `O=C(c1ccco1)N1CCCC2(CCN(c3nncs3)C2)C1` (stereo not drawn): the INHIBITION was -157%. For the compound `CN(Cc1nc2ccccc2o1)CC1CCCN1c1cccnn1` (stereo not drawn), the INHIBITION was 69.3%.

In the case of `Cn1cnnc1CNC(=O)C1CCCN(Cc2cccc(F)c2)C1` (stereo not drawn), the INHIBITION is -141%. As for `COCC1CC2(CCN(Cc3ccco3)CC2)CN1C(C)C` (stereo not drawn), the INHIBITION was 64.6%. As to `CCc1cnc(N2C[C@@H]3C[C@H](C(=O)NCC(C)C)[C@H](C2)O3)nc1`, the INHIBITION was -47.5%. Turning to `c1ccc(N2CCCC2)c(NCc2ccncc2)c1`, the INHIBITION is given as -27.2%. With `CCS(=O)(=O)N1CCC2(CCN(Cc3cccc(OC)c3)CC2)CC1`, the INHIBITION was 68.4%.

For `O[C@@H]1CN(c2noc(C3CC3)n2)CC[C@H]1c1ccc2ccccc2c1`, the INHIBITION is given as -24.7%. For `O=C(N[C@]12CC1CN(C(=O)c1ccco1)C2)c1ccco1` (stereo partly drawn), the INHIBITION stood at 37.7%.

For the compound `Cn1ccnc1SCCNC1CCN(c2nc3ccccc3s2)CC1`, the INHIBITION came to 59.7%. Regarding `Cc1cc2n(n1)CC(CNC1CCN(Cc3ccccn3)CC1)CN2` (stereo not drawn), the INHIBITION came to -50.7%. With `CN(C)CCn1c(=O)n(C)c(=O)c2ccccc21`, the INHIBITION is -7.78%. As for `COc1cccc(CN2CCCCCC2c2cccc(F)c2)c1O` (stereo not drawn), the INHIBITION is on record as 57.6%. As for `CCn1ccnc1CN1CCN(CC(=O)NC(=O)NC2CC2)CC1`, the INHIBITION is given as -97.3%. In the case of `CN(C)CC(C)(O)CNC(=O)Nc1sc2ccccc2c1Cl` (stereo not drawn), the INHIBITION was determined as 63.2%. Consider `CN(C)c1ccc(CN(CCCn2ccnc2)Cc2c[nH]cn2)cc1`, for which the INHIBITION amounted to 79.8%. Turning to `O=C(c1ccncc1F)N1Cc2nc(COCC3CC3)oc2C1`, the INHIBITION is on record as -37.7%. In the case of `CN(C)CCN1C[C@@H]2CN(c3ccccc3)C[C@@H]2C1=O`, the INHIBITION is -41.2%. `COCCN1CCCC1c1nccnc1Nc1nccs1` (stereo not drawn): the INHIBITION was 1.36%. As for `CCc1nnc(Nc2cccc(C3CCN(C)CC3)n2)s1`, the INHIBITION is reported as 6.83%. Under `COc1c(CNCc2ccccc2Cn2cccn2)c(C)nn1C` stands 57.4%; under `CSc1ccc(C(C(=O)O)N2CCC(CO)CC2)cc1` (stereo not drawn), -79.3%; under `COc1ncccc1CN1C[C@@H]2COC[C@]2(COc2cccnc2)C1`, -33.8%. As to `CC(NC(=O)N1CCN(c2ncccn2)CC1)c1ccc(C#N)cc1` (stereo not drawn), the INHIBITION amounted to 19.1%.

For `NC(=O)c1cccc(CN2CCc3c(ncn3C3CC3)C2)c1`, the INHIBITION is listed as -158%. To `CNc1cc2c(nn1)CCN(C(=O)c1cc(C)n(C3CC3)c1C)C2` belongs -66.6%. As to `O=S(=O)(c1cccnc1)N1CCN(Cc2nc(-c3cccs3)cs2)CC1`, the INHIBITION was -29%. As for `COc1ccc(S(=O)(=O)N2CCC[C@@H]3CN(C(=O)C4CC4)C[C@@H]32)cc1`, the INHIBITION is -95.9%. As to `NC(=O)CN1CCC(OCc2ccc(Cl)c(Cl)c2)CC1`, the INHIBITION is 32.6%. Under `CC(C)Oc1ccccc1OCCN1C(=O)CCNC1=O` stands -16.4%.

In the case of `CC(C)(C)[S+]([O-])CCNC(=O)c1ccc(Cl)c2cccnc12` (stereo not drawn), the INHIBITION is -46.8%. For `CC(c1ccc(Cl)cc1)N1CCN(CCS(C)(=O)=O)CC1` (stereo not drawn), the INHIBITION is -38.8%. Regarding `FC(F)(F)Cn1cc(NCc2cscn2)cn1`, the INHIBITION is given as -19.1%. On to `Cc1oc(-c2ccsc2)nc1CN1CCCC(c2ccnn2C)C1` (stereo not drawn), for which the INHIBITION was -72.5%. Turning to `Cc1ncc(CN2CCOCC2)c2cc(C(=O)c3ccc(Br)cc3)oc12`, the INHIBITION is listed as -2.54%. On to `CC(C)CCN1C2(CCN(Cc3nccs3)C2)c2ccccc2S1(=O)=O` (stereo not drawn), for which the INHIBITION is listed as -17.8%. Consider `CCN1CCc2cc(-c3cncn3CC(=O)NC(C)(C)C)ccc21`, for which the INHIBITION is reported as 66.2%. As for `N[C@@H]1CCN(Cc2ccccc2CS(=O)(=O)c2ccccc2)C[C@H]1O`, the INHIBITION is -23.3%. For the compound `CCc1c(C)nc2ccccc2c1N1CCC(C(=O)NC)CC1`, the INHIBITION came to 52.7%.

Turning to `COc1nccc(N2CC[C@@H](N3CCCCCC3)[C@H](O)C2)c1C#N`, the INHIBITION was found to be 52.3%. As for `O=C(NCc1ccco1)[C@@H]1CCO[C@@H]2CCN(CC3CC3)C[C@@H]21`, the INHIBITION is given as -37.9%. To `O=C(C1CCC1)N1C[C@@H]2CN(Cc3ccncc3)C(=O)[C@@H]2C1` belongs -74.3%; to `Cc1cnn(CC2CN(CC(=O)Nc3cccnc3)CCO2)c1` (stereo not drawn), -66%. Regarding `CCCN(CCOC)C(=O)c1cc(Cn2c(C)nc3ccccc32)[nH]n1`, the INHIBITION is recorded as -11.8%.

In the case of `O=C(O)c1ccccc1CN1CCC2(Cc3ccccc3CNC2=O)C1` (stereo not drawn), the INHIBITION was -111%.

As for `O=C(NCc1cn2c(n1)CN(CC1CCOCC1)CC2)C1CCC1`, the INHIBITION was -14.2%. Under `O=C(c1c[nH]c(=O)[nH]c1=O)N1CCCC(c2cnccn2)C1` (stereo not drawn) stands -173%; under `COc1ncccc1CNC(=O)c1ccco1`, -16.5%; under `N#Cc1ccc(NCCCN2C(=O)COc3ccccc32)nc1`, -30.6%. On to `Cc1ccc(N2CC[C@@H]3[C@@H]2CCN3C(=O)Cc2ccccc2)nn1`, for which the INHIBITION is recorded as -79%.

Consider `Cn1ccc2c(cnc3nc(-c4ccncc4)nn32)c1=O`, for which the INHIBITION is listed as -169%. In the case of `CCc1nc2c(c(C)c(C)n2Cc2cccnc2)c(N)c1C`, the INHIBITION was determined as 20.4%. Consider `CN(C)CCOCc1nnc2n1CCN(Cc1ccc(F)cc1)CC2`, for which the INHIBITION is listed as -137%. Regarding `Cc1nn(C)cc1CN1CCN(CC2(c3ccccc3)CC2)CC1`, the INHIBITION is on record as 67.2%. Take `Cc1c(C)n(Cc2ccccn2)c2nc3c(c(N)c12)CCCC3`: the INHIBITION is given as 46.7%. On to `CCc1cc(N2CCSCC2)n2nc(C)c(C)c2n1`, for which the INHIBITION is -90.3%. On to `Oc1cc(CCC2CCCCN2)cc(-c2ccncc2)c1` (stereo not drawn), for which the INHIBITION was found to be 67.5%. `O=C(Nc1cccc(N2CCCC2)c1)C1CCCN1c1nccs1` (stereo not drawn): the INHIBITION is on record as -129%.

With `Cc1cccc2c(CCNC(=O)[C@H](N)c3ccccc3)c[nH]c12`, the INHIBITION worked out at 61.2%. Under `CC(NC1CCN(CCS(C)(=O)=O)CC1)c1cnn(C(C)C)c1` (stereo not drawn) stands -83.1%; under `O=C(NCC(O)c1ccc(Cl)c(F)c1)NC1CC=CC1` (stereo not drawn), -14.7%.

Turning to `NCC1Cc2cc(-c3cncc(C(=O)N4CCOCC4)n3)cc(Cl)c2O1` (stereo not drawn), the INHIBITION was -15.2%. Under `Cc1ccc2nc(C3CCCN3Cc3scnc3C)[nH]c2c1` (stereo not drawn) stands -84.1%; under `CC(O)CCN(C)S(=O)(=O)Cc1ccc(Br)cc1` (stereo not drawn), -23.8%; under `Cc1ccsc1C(=O)NCc1ccnc(N2CCN(C)CC2)c1`, -35%.
